# Bioassay records (PubChem BioAssay)
# Hck-Nef inh = inhibitors of Nef-activated human Hck kinase, primary screen, biochemical, Z-Lyte FRET, 384-well, Hck-YEEI. hit rate 0.68% among 220,000. Tyrosine-protein kinase HCK (Homo sapiens), P08631. inhibition, % at 20 µM. Recombinant Hck-YEEI plus Nef, Z-Lyte FRET kinase assay;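 active means Hck-Nef kinase inhibition above about 50%, limit read from the data; inactive means inhibition below that limit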;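 further: 0% = DMSO with Hck plus Nef and 100% = Hck alone without Nef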
# eIF4E 4G PPI = eIF4E–eIF4G protein interaction inhibitors, primary screen, biochemical, uHTS, TR-FRET, eIF4GI fragment; TR-FRET eIF4E-eIF4GI(517-606) binding, 2 h; inhibition, % at 21.7 µM; hit rate 0.37% among 220,000; AID 782, 2007;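 active means inhibition above about 30%, limit read from the data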;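 further: 0% = full FRET control wells and 100% = background wells lacking eIF4GI fragment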
# Mcl1-Noxa inh = Mcl-1/Noxa binding inhibitors, primary screen, biochemical, TR-FRET, 1536-well | TR-FRET Mcl-1/Noxa peptide binding, 2 h | inhibition, % at 21.7 µM | hit rate 1.5% among 220,000 | AID 1022, 2008;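 active means compounds that cut the protein-peptide binding signal by more than 50% relative to plate controls in a single-dose test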;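 further: His-tagged Mcl-1 with rhodamine Noxa BH3 peptide and terbium anti-His antibody; 0% = Mcl-1 plus Noxa peptide wells and 100% = peptide-only wells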
# Target sequence (Q07820 whole entry, looked up): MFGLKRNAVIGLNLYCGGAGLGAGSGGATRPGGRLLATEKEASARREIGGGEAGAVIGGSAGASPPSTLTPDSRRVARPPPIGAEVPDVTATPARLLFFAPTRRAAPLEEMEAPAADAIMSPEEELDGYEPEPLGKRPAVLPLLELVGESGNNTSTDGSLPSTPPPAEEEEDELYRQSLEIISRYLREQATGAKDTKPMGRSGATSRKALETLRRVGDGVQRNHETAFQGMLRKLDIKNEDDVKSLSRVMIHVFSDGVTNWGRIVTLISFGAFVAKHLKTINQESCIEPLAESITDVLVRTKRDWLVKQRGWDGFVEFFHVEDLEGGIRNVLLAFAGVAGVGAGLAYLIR
# Mcl-1 Bim block = inhibitors of Bim peptide binding to Mcl-1, primary screen, biochemical, bead-based flow cytometry, multiplex; Induced myeloid leukemia cell differentiation protein Mcl-1 (Homo sapiens), Q07820; Bim peptide-Mcl-1 binding; inhibition, % at 10 µM; hit rate 0.1% among 190,000; AID 1009, 2008; in the data active means inhibition above about 40%;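 further: 0% = no compound tracer wells and 100% = peptide blocker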
# Mcl1-Bid inh = Mcl-1/Bid binding inhibitors, primary screen, biochemical, TR-FRET, 1536-well | Induced myeloid leukemia cell differentiation protein Mcl-1 (Homo sapiens), Q07820 | TR-FRET Mcl-1/Bid-Dy647 peptide binding | inhibition, % at 21.7 µM | hit rate 0.97% among 220,000 | AID 1021, 2008;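 active means compounds that cut the binding signal by more than half at the single screening dose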;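 further: His-tagged Mcl-1 with europium anti-His antibody binding Bid BH3 peptide; 0% = Mcl-1 plus peptide wells and 100% = peptide-only wells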
# 14-3-3 Bad inh = inhibitors of 14-3-3 zeta/Bad binding, primary screen, biochemical, TR-FRET, bovine 14-3-3 zeta; inhibition, % at 21.7 µM; TR-FRET 14-3-3zeta/Dy647-pBad peptide displacement, 1 h; hit rate 0.71% among 220,000; 14-3-3 protein zeta/delta (Bos taurus), P63103; AID 781, 2007;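 active means inhibition above about 70%, limit read from the data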;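 further: 0% = full 14-3-3 plus peptide FRET controls and 100% = background without 14-3-3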
# Target sequence (P63103 whole entry, looked up): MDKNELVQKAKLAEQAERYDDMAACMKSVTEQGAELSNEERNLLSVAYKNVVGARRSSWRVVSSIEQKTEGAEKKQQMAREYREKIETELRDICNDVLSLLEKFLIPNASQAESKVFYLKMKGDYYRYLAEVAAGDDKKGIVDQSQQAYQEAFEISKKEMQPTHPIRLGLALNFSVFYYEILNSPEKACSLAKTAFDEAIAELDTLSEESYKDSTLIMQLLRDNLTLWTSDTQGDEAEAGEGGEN
# * marks the source's active call; other numbers are inactive results; . = no result shown; [ ] = dose if it differs, or a comment. Most compounds without a hit are left out; they make up all but 3.5% or so of the library.
SMILES,Hck-Nef inh,eIF4E 4G PPI,Mcl1-Noxa inh,Mcl-1 Bim block,Mcl1-Bid inh,14-3-3 Bad inh
Cc1ccc(NC(=O)c2nc[nH]c2C(=O)N[C@@H](C)C(=O)OC(C)(C)C)cc1,26,-4,-8,.,-13,-10
COc1ccc(/C=N/NC(=O)c2nc(-c3ccccc3)cc(-c3ccccc3)n2)cc1O,-2,-20,68*,0,-6,-5
COCCCn1c(=O)/c(=C\c2ccccc2OC(C)C)s/c1=C(/C#N)C(=O)Nc1ccc(C(=O)O)cc1,7,4,63*,.,-22,10
O=C(CN1CCN(C(c2ccccc2)c2ccccc2)CC1)N1CCOCC1,2,2,29,-6,27,73*
CCOC(=O)c1c2ccc(OCC(=O)N/N=C/c3ccc(C)cc3)cc2n2ccccc12,27,-31,41,0,73*,41
CCN1CCCC1CNC(=O)C(=O)NC(C)c1ccccc1 (stereo not drawn),18,1,-27,0,-26,5
CCCCNC(c1ccccc1)c1ccncc1 (stereo not drawn),-1,9,28,-1,11,71*
CNC(=O)C(=O)NCCN1CCN(C(=O)c2ccc([N+](=O)[O-])cc2)CC1,23,0,-12,1,91*,-20
CCCOc1ccc(-c2nn(-c3ccccc3)cc2/C=C2\SC(N)=NC2=O)cc1,7,-3,-29,-3,-8,-2
CC(C)c1c(O)c2c(n(-c3ccccc3)c1=O)CCCC2,0,3,8,-5,-20,-6
N#Cc1ccccc1NC(=O)CSc1nnc(-c2ccccc2)n1-c1ccccc1,2,-8,-8,0,-35,-6
COc1ccc2nc(N3C(=O)/C(=C/c4ccc(Cl)cc4)NC3=S)sc2c1,10,18,87*,-2,88*,72*[fluorescence artefact?]
O=C(c1cc(-c2ccco2)on1)N1CCc2ccccc2C1,1,3,69*,-3,15,0
CC(=O)Nc1scc(C)c1-c1nc2ccccc2s1,10,-4,-3,.,-8,-15
CCNc1ccc(S(=O)(=O)NCCN(C)C)cc1[N+](=O)[O-],-5,-5,-4,-1,-26,-13
Cc1ccc(NC(=O)c2ccc([N+](=O)[O-])cc2Cl)nc1,1,2,-13,-5,-20,16
C=CSc1sc(Cl)c(N(C)C)c1[N+](=O)[O-],7,-2,16,-2,-23,-14
O=C1C=C(c2ccccc2)OC2(CCCC2)O1,0,-3,5,0,-17,7
CCN(CC)S(=O)(=O)c1ccc(N2CCOCC2)c(NC(=O)c2c3c(nc4ccccc24)CCC3)c1,8,13,91*,-2,20,-5
CC(=O)C1=C(c2ccccc2)NC(=S)NC1c1ccc(O)c(O)c1 (stereo not drawn),-3,5,52*,-8,-20,1
C#CCOCCOCCOCCNc1nc(N2CCN(C(=O)[C@H](CCCCN)n3cc([C@@H](N)CO)nn3)CC2)nc(N2CCN(C(=O)[C@H](Cc3cc4ccccc4[nH]3)n3cc([C@@H](N)Cc4ccc(O)cc4)nn3)CC2)n1,8,0,35,-3,43,30
O=C(CCc1ccc(S(=O)(=O)N2CCOCC2)cc1)N/N=C/c1ccc(O)c(O)c1O,27,16,73*,0,4,-14
CN1C(=O)/C(=C/c2cn(CC(=O)N3CCCCC3)c3ccccc23)c2ccccc21,1,7,97*,-3,-23,-10
Clc1nc2c(-c3ccccc3)nnn2c2ccccc12,-11,6,7,.,-14,1
COc1cc(/C=C2\SC(=S)N(CC(=O)Nc3cccnc3)C2=O)cc(OC)c1OC,3,1,4,0,-17,-2
SMILES,Hck-Nef inh,eIF4E 4G PPI,Mcl1-Noxa inh,Mcl-1 Bim block,Mcl1-Bid inh,14-3-3 Bad inh
CSC1=NSC2=NC(=O)/C(=C/c3coc4ccccc4c3=O)C(=N)N12,13,1,-56,18,-28,24
Cc1cccc(C)c1NC(=O)C1c2ccccc2Oc2ccccc21,1,-6,17,-4,81*,10
CCCN1C(=O)/C(=C/c2ccc(C)s2)SC1=Nc1ccc(OC)cc1,0,-1,4,0,-41,-4
O=C(Oc1ccc2c3c(c(=O)oc2c1)CCC3)c1ccccc1[N+](=O)[O-],4,4,15,-1,19,11
COc1cccc(-n2c(SCc3ccccn3)nc3c(c2=O)SCC3)c1,24,-3,14,-2,82*,-13
O=C(/C=C1\C(=O)Nc2ccccc21)/C=C1\C(=O)Nc2ccccc21,-17,18,102*,.,92*,93*
Cc1c(C(=O)Nc2ccc(F)cc2)c2ccccn2c1CCc1ccncc1,1,2,25,-1,-26,6
Cc1ccc2nc(SCC(=O)N3CCN(C(=O)c4ccco4)CC3)[nH]c2c1,3,-1,8,-5,-6,-4
N#CC1=C(N)N=C(SCc2cccc3ccccc23)C(C(N)=O)C12CCCCC2 (stereo not drawn),10,0,11,-1,-16,-19
NS(=O)(=O)c1ccc(CNC(=O)c2cc(-c3ccccn3)nc3ccc(Cl)cc23)cc1,22,8,54*,1,-63,-15
COc1ccc(OC)c(CN2CCN(CCc3ccccc3)C(CCO)C2)c1 (stereo not drawn),-4,-1,3,1,-8,-4
Cc1cc(C)cc(NC(=O)N2CCN(Cc3ccc4c(c3)OCO4)CC2)c1,10,-3,5,.,-7,3
COCCNc1cc(C)c(C#N)c2nc3ccccc3n12,70*,9,7,0,36,-2
CCn1c2ccccc2c2cc(NC(=O)c3ccccc3[N+](=O)[O-])ccc21,2,3,-13,-10,-37,16
Cc1ccc2cccc(Oc3ncnc4scc(-c5ccc(Cl)cc5)c34)c2n1,-2,-1,31,-8,99*,13
O=[N+]([O-])c1ccc(-c2ccc(C=Nc3cccc4ccccc34)o2)cc1,15,8,15,0,-19,-2
O=C(c1cnccn1)N1CCc2ccccc2C1,8,-1,7,-2,-14,93*
CCN1C(=O)/C(=C/c2cccs2)SC1=Nc1ccc(OC)cc1,-2,4,7,-1,97*,-13
Oc1ccccc1C1Nc2cccc3cccc(c23)N1,2,13,98*,-3,-4,-13
